# In PubChem BioAssay AID2330 (Broad Institute, 2010):
# Out of some 37,000 compounds screened, about 2,800 (7.6%) were called active. About 1% were inconclusive and are not listed. The full list was thinned out, with actives kept by preference. A number with no mark means an inactive call. Rule as the data show it: active = inhibition above about 80%; inconclusive = no clear call, values can overlap the other calls; inactive = below that.
# Assay: NOMO-1 AML cell viability reduction, primary screen, STK33 inhibitor project, CellTiter-Glo luminescence (AID 2330)
# Conditions: NOMO-1 AML viability, 72 h, active compounds read high, concentration not given here
row,SMILES,inhibition
1,COc1ccc(NC(=O)N(C)C[C@@H]2Oc3c(NS(=O)(=O)c4ccc(OC)cc4)cccc3C(=O)N([C@H](C)CO)C[C@@H]2C)cc1,14.6%
2,C[C@@H]1CN([C@@H](C)CO)C(=O)c2cccc(N(C)C)c2O[C@H]1CN(C)S(=O)(=O)c1cccs1,22.8%
3,O=C(NCc1ccccn1)C(=O)Nc1cccc(Cl)c1Cl,-11.7%
4,C[C@H]1CN([C@@H](C)CO)C(=O)c2cc(NS(=O)(=O)c3ccccc3)ccc2O[C@@H]1CN(C)C(=O)NC1CCCCC1,13.9%
5,COc1ccc(NC(=O)CSc2nnc(-c3ccc(Br)cc3)n2C)cc1,16.2%
6,Cc1ccc(S(=O)(=O)N(C)C[C@H]2Oc3ccc(NC(=O)Cc4cn(C)c5ccccc45)cc3CC(=O)N([C@@H](C)CO)C[C@H]2C)cc1,15.7%
7,Cc1cc(C)cc(OCC(=O)Nc2cccc(-c3nnc(-c4ccccc4)o3)c2)c1,42.7%
8,Cc1ccc2nc(C)c3c(c2c1)N(c1ccccc1)CC3,122% (active)
9,C[C@@H]1CN([C@H](C)CO)C(=O)c2cccc(NC(=O)c3cnccn3)c2O[C@@H]1CN(C)Cc1ccncc1,13.1%
10,C[C@@H]1CN([C@@H](C)CO)C(=O)c2cc(NS(C)(=O)=O)ccc2O[C@H]1CN(C)C(=O)Nc1ccc(F)cc1,37.9%
11,C[C@@H]1CN([C@@H](C)CO)C(=O)Cc2cc(NC(=O)Nc3ccc4c(c3)OCO4)ccc2O[C@@H]1CN(C)CC1CCCCC1,88.2% (active)
12,O=C(c1ccc(Cl)cc1)n1c(=O)oc2cc(Cl)ccc21,132% (active)
13,COc1ccc(OC(C)C(=O)Nc2ccc(OC)c(OC)c2)cc1 (stereo unspecified),-22%
14,Cc1ccc([N+](=O)[O-])cc1N(CC(=O)Nc1ccc(Cl)c(C(F)(F)F)c1)S(C)(=O)=O,67.2%
15,C[C@@H]1CC[C@]2(C)[C@H](CC[C@@H](O)[C@]2(C)O)[C@@]1(C)CC(=O)c1ccoc1,9.78%
16,COc1ccc(NC(=O)Nc2ccc3c(c2)C(=O)N([C@H](C)CO)C[C@H](C)[C@@H](CN(C)C(=O)Nc2ccc4c(c2)OCO4)O3)cc1,14.3%
17,CC[C@H]1CN2CCc3cc(OC)c(OC)cc3[C@@H]2C[C@@H]1C[C@H]1NCCc2cc(OC)c(OC)cc21,144% (active)
18,COc1ccc(NC(=O)Nc2ccc3c(c2)C(=O)N([C@@H](C)CO)C[C@H](C)[C@@H](CN(C)Cc2ccc4c(c2)OCO4)O3)cc1,25%
19,C[C@H]1CN([C@@H](C)CO)C(=O)c2cc(NC(=O)Nc3ccc4c(c3)OCO4)ccc2O[C@H]1CN(C)S(=O)(=O)c1ccc(F)cc1,18.9%
20,Cc1cc(Cl)ccc1NC(=O)CN(c1ccc(Cl)c(Cl)c1)S(C)(=O)=O,16%
21,Cc1ccc(S(=O)(=O)N(C)C[C@H]2Oc3ccc(NC(=O)Nc4cccc5ccccc45)cc3CC(=O)N([C@H](C)CO)C[C@H]2C)cc1,23.8%
22,Cc1cc(C(=O)Nc2cccc3c2O[C@@H](CN(C)Cc2ccncc2)[C@@H](C)CN([C@@H](C)CO)C3=O)n(C)n1,19.4%
23,C[C@H]1CN([C@@H](C)CO)C(=O)c2cccc(NS(=O)(=O)c3ccccc3)c2O[C@@H]1CN(C)C(=O)Nc1ccc(C(F)(F)F)cc1,-8.64%
24,C[C@@H]1CN([C@@H](C)CO)C(=O)c2cc(NS(=O)(=O)c3ccccc3)ccc2O[C@H]1CN(C)CC1CCCCC1,-8.05%

row,SMILES,inhibition
1,CSC1=N/C(=C\C=C\c2cccs2)C(=O)S1,123% (active)
2,Cc1ccc(S(=O)(=O)Nc2ccc3c(c2)C(=O)N([C@H](C)CO)C[C@H](C)[C@H](CN(C)Cc2ccc(Cl)c(Cl)c2)O3)cc1,91% (active)
3,C[C@H]1CN([C@@H](C)CO)C(=O)Cc2cc(NC(=O)NC3CCCCC3)ccc2O[C@H]1CN(C)S(=O)(=O)c1ccccc1,0.581%
4,COc1ccc(NC(=O)N(C)C[C@H]2Oc3ccc(NC(=O)NC(C)C)cc3CC(=O)N([C@H](C)CO)C[C@H]2C)cc1,3.6%
5,COC(=O)c1cc(NC(=O)Cc2ccccc2[N+](=O)[O-])ccc1Cl,62.9%
6,C[C@@H]1CN([C@H](C)CO)C(=O)Cc2cc(NC(=O)Nc3ccc4c(c3)OCO4)ccc2O[C@@H]1CN(C)Cc1ccc(C(=O)Nc2ccccc2N)cc1,96.7% (active)
7,C[C@@H]1CN([C@H](C)CO)C(=O)Cc2cc(NC(=O)CCCN(C)C)ccc2O[C@@H]1CN(C)Cc1ccc(Oc2ccccc2)cc1,19.5%
8,O=C(NCc1cccnc1)c1cnn2c(C(F)F)cc(-c3ccccc3)nc12,11%
9,C[C@@H]1CN([C@H](C)CO)C(=O)c2cccc(NS(=O)(=O)c3cn(C)cn3)c2O[C@@H]1CN(C)Cc1ccc(C(F)(F)F)cc1,-20.1%
10,C[C@@H]1CN([C@@H](C)CO)C(=O)c2cc(NC(=O)C3CCCCC3)ccc2O[C@@H]1CN(C)S(=O)(=O)c1ccc(F)cc1,-1.45%
11,Cc1cccc(N(CC(=O)Nc2cccc([N+](=O)[O-])c2)S(C)(=O)=O)c1C,-1.91%
12,C[C@@H]1CN([C@@H](C)CO)C(=O)c2cccc(NC(=O)CCCCCC(=O)Nc3ccccc3N)c2O[C@@H]1CN(C)CC1CCCCC1,125% (active)
13,CCOC(=O)c1c(CN2CCOCC2)nc2c3ccccc3ccn12,-2.66%
14,C[C@H](CO)N1C[C@H](C)[C@H](CN(C)C(=O)Nc2ccc(C(F)(F)F)cc2)Oc2ccc(NS(C)(=O)=O)cc2CC1=O,-2.28%
15,O=C(CSc1nnc(-c2ccco2)n1-c1ccccc1)Nc1ccc(F)cc1,3.32%
16,C=C1C(=O)OC2/C=C(\C)CC3C=C(CC/C=C(\C)CCC12)C(=O)O3 (stereo unspecified),114% (active)
17,C[C@H](CO)N1C[C@H](C)[C@@H](CN(C)S(=O)(=O)c2ccc(F)cc2)Oc2c(NC(=O)Nc3ccccc3)cccc2C1=O,8.66%
18,CCC(=O)O[C@]1(C(=O)CCl)[C@@H](C)CC2C3CCC4=CC(=O)C=C[C@]4(C)[C@@]3(F)[C@@H](O)C[C@@]21C (stereo partly specified),7.72%
19,C[C@H](CO)N1C[C@H](C)[C@H](CN(C)Cc2ccc(Oc3ccccc3)cc2)Oc2c(NC(=O)CCCCCC(=O)Nc3ccccc3N)cccc2C1=O,139% (active)
20,COc1ccc(S(=O)(=O)Nc2cccc3c2O[C@@H](CN(C)S(=O)(=O)c2c(C)noc2C)[C@@H](C)CN([C@H](C)CO)C3=O)cc1,0.67%
21,CC(C)(C)c1nc(=S)[nH][nH]1,17.3%
22,COc1cc(C2OC(c3cc(OC)c(OC)c(OC)c3)C(C)C2C)cc(OC)c1OC (stereo unspecified),7.55%
23,C[C@@H]1CN([C@@H](C)CO)C(=O)Cc2cc(NC(=O)Nc3ccc(F)cc3)ccc2O[C@@H]1CN(C)S(=O)(=O)c1ccccc1,20.8%
24,COc1ccc(C)c(Cn2c(-c3nonc3N)nc3ccccc32)c1,112% (active)

row,SMILES,inhibition
1,Cc1ccc(S(=O)(=O)Nc2ccc3c(c2)C(=O)N([C@H](C)CO)C[C@H](C)[C@H](CN(C)Cc2ccccc2)OCCCC[C@@H](C)O3)cc1,45.3%
2,O=C1C(=O)N(CCn2c3ccccc3c3nc4ccccc4nc32)c2ccccc21,119% (active)
3,COc1ccc(C[C@H]2COC(=O)[C@@H]2Cc2ccc(O[C@@H]3O[C@H](CO)[C@@H](O)[C@H](O)[C@H]3O)c(OC)c2)cc1OC,88.7% (active)
4,O=c1cc(CSc2nnnn2-c2ccccc2)[nH]c(=S)[nH]1,33.9%
5,C[C@@H]1CN([C@@H](C)CO)C(=O)c2cccc(NS(=O)(=O)c3ccc(F)cc3)c2O[C@H]1CN(C)C(=O)NC1CCCCC1,4.03%
6,Cc1noc(C)c1NC(=O)Nc1ccc2c(c1)C(=O)N([C@@H](C)CO)C[C@H](C)[C@@H](CN(C)C(=O)Nc1ccccc1)O2,-19%
7,COc1cc(OC)c(NC(=O)CSc2nnc(-c3ccncc3)n2-c2ccccc2)cc1Cl,37.4%
8,COc1ccccc1NC(=O)CCC(=O)c1ccc(C)cc1,29.1%
9,O=[N+]([O-])c1cccc(NC(=S)Nc2nn(Cc3ccc(Cl)cc3Cl)cc2Cl)c1,111% (active)
10,Cc1ccc(C(=O)NC(NCc2ccco2)(C(F)(F)F)C(F)(F)F)cc1,39.2%
11,Cc1ccc(S(=O)(=O)Nc2ccc3c(c2)C(=O)N([C@@H](C)CO)C[C@H](C)[C@@H](CN(C)S(=O)(=O)c2ccc(C)cc2)O3)cc1,-8.16%
12,C[C@@H]1CCCCO[C@H](CN(C)S(C)(=O)=O)[C@@H](C)CN([C@H](C)CO)C(=O)c2cc(NS(=O)(=O)c3ccc(Cl)cc3)ccc2O1,4.39%
13,CC(C)CC(C(=O)Nc1cccc([N+](=O)[O-])c1)N1C(=O)c2ccccc2C1=O (stereo unspecified),26.9%
14,CCn1c(SCC(=O)O)nnc1-c1ccc(OC)cc1,-32.5%
15,C[C@H]1CN([C@@H](C)CO)C(=O)Cc2cc(NC(=O)Nc3cccc4ccccc34)ccc2O[C@H]1CN(C)CC1CC1,26.7%
16,COc1ccc(CN(C)C[C@@H]2Oc3ccc(NC(=O)c4ccncc4)cc3CC(=O)N([C@H](C)CO)C[C@H]2C)cc1,13.5%
17,CN1CCN(C(=O)CCc2nc(-c3ccc(Cl)cc3)no2)CC1,-5.54%
18,C[C@H]1CN([C@@H](C)CO)C(=O)c2cccc(NC(=O)CCCCCC(=O)Nc3ccccc3N)c2O[C@@H]1CN(C)CC1CCCCC1,139% (active)
19,COC(=O)c1ccc(NC(=O)CSc2nc(-c3ccccc3)c(-c3ccccc3)[nH]2)cc1,102% (active)
20,COC(=O)c1ccc(NC(=O)CSc2nc(-c3ccccc3)cc(=O)[nH]2)cc1,0.0616%
21,COc1ccc(OC)c(NC(=O)CSc2nc(-c3ccccc3)cc(=O)[nH]2)c1,5.5%
22,C[C@@H]1CN([C@@H](C)CO)C(=O)c2cc(NS(=O)(=O)c3cccs3)ccc2O[C@@H]1CN(C)S(=O)(=O)c1ccc(F)cc1,7.75%
23,O=C(NCc1ccco1)c1ccc2c(c1)C(=O)N(Cc1cccnc1)C2=O,20%
